Measured values taken from PubChem BioAssay.
Active and inactive are the calls of the source.

Test: E. coli acrAB mutant growth effects, primary screen, E. coli filamentation inducers, strain DRC39, OD650, 48 h (AID 1179);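 also: screen aims at cell division blockers that make cells filament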
Conditions: E. coli DRC39 delta-acrAB growth, higher = more signal, called active from +8 up or from −8 down

z-score, inactive:
O=C(O)[C@@H]1[C@@H]2C(=O)N(c3ccccc3)C(=O)[C@@H]2C[C@@H]1Sc1ccccc1 -1.3, CCOC(=O)C1=CC[C@@H](c2ccccc2F)N(S(=O)(=O)c2ccc(C)cc2)[C@H]1c1ccccc1 -0.35, C=CCN1Cc2ccccc2[C@@H]2OC(c3ccc(OCCCO)cc3)=N[C@]2(CC=C)C1=O 0.64, O=C(NCCN1CCOCC1)[C@@H]1c2ccccc2C(=O)N(C2Cc3ccccc3C2)[C@H]1c1ccc(CO)cc1 1.07, C=CCC(OC(C)=O)[C@@H]1[C@@H](N(Cc2cccc3ccccc23)C(=O)Cc2ccc(OC)cc2)c2cc(OCCCO)ccc2N1C(=O)c1ccc(-c2ccccc2)cc1 (stereo partly specified) -0.165, CC(C)[Si](C#CCCCC#N)(O[C@H](c1ccccc1)c1cn(Cc2ccccc2)nn1)C(C)C 0.0331, NCCCCCCNC(=O)[C@@H]1C[C@@H]2C(=O)N[C@@H](CCCCN)C(=O)N2[C@@H]1c1ccc(O)cc1 -1.11, CCN(CC)c1ccc(N2CC=CC34O[C@@H]5/C=C\CCCOC(=O)C5[C@H]3C(=O)N(C(C)CO)[C@@H]4C2=O)cc1 (stereo partly specified) 1.92, CC(C)N1C(=O)C[C@@](C(=O)O)(c2ccc([N+](=O)[O-])cc2)[C@H]1c1ccc(CO)cc1 0.684, CN(C)C(=O)[C@@]1(Cc2ccccc2)N=C(c2ccc(OCCCO)cc2)O[C@H]1c1ccccc1 -0.146, Cc1ccc(S[C@]2(C(=O)NC(C)C)CC(=O)N(Cc3cc(C(F)(F)F)cc(C(F)(F)F)c3)[C@@H]2c2ccc(CO)cc2)cc1 -0.229
